Results taken from the antibiotic and cytotoxicity screens of Wong et al. (2023).
Hit rate of the full screen: of about 39,000 compounds, about 1,500 (3.8%) were called active. For the sample, actives were picked, then their nearest neighbours and some compounds at random.

These molecules were tested on HSkMC (human skeletal muscle cells) (assay: cytotoxicity call (relative viability < 0.9)). Settings: 10 µM.

SMILES | cytotoxicity call
C/C(=C\CC[C@@H](C)[C@H]1C[C@@H](O)[C@@]2(C)[C@H]3CC[C@H]4C(C)(C)[C@@H](O[C@@H]5O[C@@H](CO[C@H]6OC[C@@H](O)[C@@H](O)[C@@H]6O)[C@@H](O)[C@@H](O)[C@@H]5O)CC[C@@]45C[C@@]35C[C@@H](O)[C@]12C)C(=O)O[C@H]1O[C@@H](CO)[C@@H](O)[C@@H](O)[C@@H]1O | inactive
C[C@@H]1CN([C@@H](C)CO)C(=O)c2cc(NC(=O)Nc3ccc(C(F)(F)F)cc3)ccc2O[C@@H]1CN(C)S(=O)(=O)c1ccc(Cl)cc1 | active
O=C(NCC1CC1)c1cc2c(c(-c3cccc(-c4ccccc4F)c3)n1)[C@@H](CCO)N(C(=O)CC1CC1)C2 | inactive
Cc1cc(-c2ccc(N=Nc3ccc4c(S(=O)(=O)[O-])cc(S(=O)(=O)[O-])c(N)c4c3O)c(C)c2)ccc1N=Nc1ccc2c(S(=O)(=O)[O-])cc(S(=O)(=O)[O-])c(N)c2c1O.[Na+].[Na+].[Na+].[Na+] | active
C=CCN1C(=O)[C@]2(O[C@H](CCn3cc([C@H](O)c4ccccc4)nn3)[C@@H]([Si](C)(C)c3ccc(OC)cc3)[C@@H]2C)c2cc(N3C(=O)c4cccc5cccc3c45)ccc21 | inactive
CC(C)NC(=O)N(C)C[C@@H]1Oc2ccc(NC(=O)C3CCCCC3)cc2C(=O)N([C@@H](C)CO)C[C@H]1C | inactive
COc1ccc(C#Cc2ccc3c(c2)[C@]2(C(=O)N3)[C@H](c3ccccc3OCCO)N3[C@H](c4ccccc4)[C@H](c4ccccc4)OC(=O)[C@H]3[C@@H]2C(=O)NC[C@H](O)c2ccccc2)cc1 | inactive
NCc1nncn1-c1ccc(F)cc1 | inactive
C[C@H]1CN([C@@H](C)CO)C(=O)c2cccc(NC(=O)c3nc4ccccc4s3)c2O[C@@H]1CN(C)Cc1ccc(C(F)(F)F)cc1 | active
C[C@@H]1CN([C@H](C)CO)C(=O)c2cc(Br)cnc2O[C@@H]1CN(C)S(=O)(=O)c1ccc(F)cc1 | inactive
Nc1ccc(NC(=O)CCN2CCOCC2)cc1 | inactive
O=C([O-])c1ccccc1-c1c2cc(I)c(=O)c(I)c-2oc2c(I)c([O-])c(I)cc12.[Na+].[Na+] | inactive
O=C(CCCCCNC(=O)OCCCCO[C@H]1C[C@@H](c2ccc(C(F)(F)F)cc2)C=C(C(=O)N2CCN(Cc3ccccc3)CC2)O1)NO | inactive
Cc1ccc(S(=O)(=O)N(C)C[C@H]2Oc3ccc(NC(=O)Nc4ccc(C(F)(F)F)cc4)cc3CC(=O)N([C@@H](C)CO)C[C@@H]2C)cc1 | inactive
CC(C)Oc1cccc(CC(=O)N2CCC[C@](CC[N+]34CCC(c5ccccc5)(CC3)CC4)(c3ccc(Cl)c(Cl)c3)C2)c1 | inactive
COc1ccccc1CN(C)C[C@@H]1OCc2ccccc2-c2c(n(C)c3ccccc23)C(=O)N([C@H](C)CO)C[C@@H]1C | inactive
C[C@H]1CN([C@@H](C)CO)C(=O)c2cccc(NC(=O)c3ccc(-c4nccs4)cc3)c2O[C@@H]1CN(C)Cc1ccc(Cl)c(Cl)c1 | active
C[C@H]1CN([C@@H](C)CO)C(=O)Cc2cc(NC(=O)Nc3ccccc3)ccc2O[C@H]1CN(C)Cc1ccc(-c2ccccc2)cc1 | inactive
O=C(c1ccc(Cl)cc1)c1coc2c1cc(O)c1ccccc12 | active
CC(=O)OC1CCC2(C)C(CCC3C2CC(=O)C2(C)C3CC3OC4(CCC(C)CO4)C(C)C32)C1 (stereo not given) | inactive
C[C@@H]1CCCCO[C@H](CN(C)S(=O)(=O)c2ccc(Cl)cc2)[C@H](C)CN([C@H](C)CO)C(=O)c2cc(NS(=O)(=O)c3ccccc3)ccc2O1 | inactive
OC1(c2ccc(Cl)c(C(F)(F)F)c2)CCN(CCCC(c2ccc(F)cc2)c2ccc(F)cc2)CC1 [listing 1 of 2 here] | active

SMILES | cytotoxicity call
CO[C@@H]1CN(C)C(=O)c2ccc(NS(=O)(=O)c3cn(C)cn3)cc2OC[C@H](C)N(Cc2cccc(F)c2)C[C@@H]1C | inactive
COc1ccc(NC(=O)N(C)C[C@H]2OCCCC[C@H](C)Oc3ccc(NC(=O)Nc4ccc(C(F)(F)F)cc4)cc3C(=O)N([C@@H](C)CO)C[C@@H]2C)cc1 | inactive
COc1ccc(NC(=O)Nc2ccc3c(c2)CC(=O)N([C@@H](C)CO)C[C@@H](C)[C@H](CN(C)Cc2ccc(-c4ccccc4)cc2)O3)cc1 | inactive
CN(C)CCCNC(=O)[C@@H]1[C@@H](CO)[C@@H]2Cn3c(ccc(-c4cccc(C(=O)N(C)C)c4)c3=O)[C@H]1N2 | inactive
CC(C)NC(=O)Nc1cccc2c1O[C@@H](CN(C)C(=O)NC1CCCCC1)[C@@H](C)CN([C@@H](C)CO)C2=O | inactive
C[C@H]1CN([C@@H](C)CO)C(=O)c2cc(NC(=O)Nc3ccc4c(c3)OCO4)ccc2O[C@H]1CN(C)S(=O)(=O)c1cn(C)cn1 | inactive
C[C@H](CO)N1C[C@H](C)[C@H](CN(C)Cc2ccccc2)OCCCC[C@H](C)Oc2ccc(NC(=O)Nc3cccc4ccccc34)cc2C1=O | inactive
Cc1noc(C)c1NC(=O)N(C)C[C@H]1Oc2c(NS(=O)(=O)c3cn(C)cn3)cccc2C(=O)N([C@@H](C)CO)C[C@H]1C | inactive
COc1ccc(S(=O)(=O)Nc2ccc3c(c2)C(=O)N([C@@H](C)CO)C[C@H](C)[C@H](CN(C)S(C)(=O)=O)OCCCC[C@@H](C)O3)cc1 | inactive
COc1ccc(NC(=O)N(C)C[C@@H]2Oc3ccc(NS(=O)(=O)c4c(C)noc4C)cc3CC(=O)N([C@H](C)CO)C[C@H]2C)cc1 | inactive
COc1ccccc1CNC(=O)C[C@@H]1C[C@H]2c3cc(NC(=O)C4CCOCC4)ccc3O[C@H]2[C@@H](CO)O1 | inactive
Cc1ccc(S(=O)(=O)N(C)C[C@H]2Oc3c(NS(=O)(=O)c4ccccc4)cccc3C(=O)N([C@H](C)CO)C[C@@H]2C)cc1 | inactive
OC1(c2ccc(Cl)c(C(F)(F)F)c2)CCN(CCCC(c2ccc(F)cc2)c2ccc(F)cc2)CC1 [listing 2 of 2 here] | active
Cc1noc(C)c1NC(=O)N(C)C[C@@H]1Oc2ccc(NC(=O)Nc3ccc(C(F)(F)F)cc3)cc2C(=O)N([C@H](C)CO)C[C@@H]1C | inactive
COc1cccc(NC(=O)N(C)C[C@H]2OCc3ccccc3-c3c(n(C)c4ccccc34)C(=O)N([C@H](C)CO)C[C@H]2C)c1 | inactive
CCC(=O)Nc1ccc2c(c1)OC[C@H](C)N(C(=O)CN1CCOCC1)C[C@@H](C)[C@@H](OC)CN(C)C2=O | inactive
Cc1ccc(S(=O)(=O)Nc2ccc3c(c2)C(=O)N([C@H](C)CO)C[C@@H](C)[C@H](CN(C)Cc2ccc(Cl)c(Cl)c2)O3)cc1 | active
C[C@@H]1CCCCO[C@H](CN(C)Cc2ccc3c(c2)OCO3)[C@H](C)CN([C@@H](C)CO)C(=O)c2cc(NS(=O)(=O)c3ccccc3)ccc2O1 | inactive
CC(C)C[C@H]1NC(=O)[C@@H](CCCN)NC(=O)[C@H](C(C)C)NC(=O)[C@H]2CCCN2C(=O)[C@@H](Cc2ccccc2)NC(=O)[C@@H](CC(C)C)NC(=O)[C@@H](CCCN)NC(=O)[C@H](C(C)C)NC(=O)[C@H]2CCCN2C(=O)[C@@H](Cc2ccccc2)NC1=O | active
COc1ccc(-c2cnc3c(c2)C(=O)N([C@H](C)CO)C[C@@H](C)[C@H](CN(C)C(=O)Cc2ccncc2)O3)cc1 | inactive
CCC1(O)C(=O)OCc2c1cc1n(c2=O)Cc2cc3cc(O)ccc3nc2-1 (stereo not given) | inactive
C[C@H]1CN([C@@H](C)CO)C(=O)c2cc(NS(=O)(=O)c3ccc(F)cc3)ccc2O[C@@H]1CN(C)Cc1ccc(Cl)c(Cl)c1 | active

SMILES | cytotoxicity call
C[C@@H]1CN([C@@H](C)CO)C(=O)c2c(c3ccccc3n2C)-c2ccccc2CO[C@H]1CN(C)S(=O)(=O)c1cn(C)cn1 | inactive
CN1CCCCC[C@@H]1C(=O)O | inactive
O=C(C[C@@H]1C[C@@H]2c3cc(NC(=O)Cc4ccncc4)ccc3O[C@@H]2[C@@H](CO)O1)NCc1cccc(F)c1 | inactive
O=C(CCCCCCC(=O)N/N=C/c1cc(I)cc(I)c1O)NO | active
COc1ncc(NC(=O)C2CC2)c(OC)n1 | inactive
C[C@@H]1CN([C@@H](C)CO)C(=O)c2cc(NS(=O)(=O)c3ccc(F)cc3)ccc2O[C@@H]1CN(C)Cc1ccc(Oc2ccccc2)cc1 | active
CC(C)N1C[C@H](C)[C@@H](CN(C)Cc2ccc(Cl)c(Cl)c2)Oc2c(C(=O)Nc3ccncc3)cccc2C1=O | inactive
CCCCn1c(-c2ccccc2)nc(-c2ccccc2)c1CN(Cc1ccc2c(c1)OCO2)Cc1ccc2c(c1)OCO2 | inactive
CC(C)c1cccc(C(C)C)c1NC(=O)Cc1cccs1 | inactive
CCc1c(c/2[nH]c1/C=C/1\N=C(/C(=C/3\N=C(/C=C/4\N/C(=C2)C(=C4C)C=C)[C@@H](C)[C@@H]3CCC(=O)O)CC(=O)N[C@@H](CC(=O)O)C(=O)O)C(=C1C)C(=O)O)C | inactive
O=C(CCCN1CCC(O)(c2ccc(Cl)cc2)CC1)c1ccc(F)cc1 | inactive
COc1cccc(C#Cc2ccc3c(c2)O[C@@H](CN(C)S(=O)(=O)c2ccccc2F)[C@H](C)CN([C@@H](C)CO)S3(=O)=O)c1 | inactive
COc1ccc(S(=O)(=O)Nc2ccc3c(c2)CC(=O)N([C@@H](C)CO)C[C@H](C)[C@H](CN(C)Cc2ccc(Cl)c(Cl)c2)O3)cc1 | active
CN1C(=O)C[C@H](C(=O)O)[C@H]1c1cccnc1 | inactive
O=C(Nc1cc(Cl)ccc1Cl)c1cc(Br)ccc1NS(=O)(=O)c1ccc(Cl)c([N+](=O)[O-])c1 | inactive
C[C@@H]1CN([C@@H](C)CO)S(=O)(=O)c2ccc(C#Cc3ccncc3)cc2O[C@H]1CN(C)C(=O)Nc1ccc2c(c1)OCO2 | active
Cc1noc(C)c1NC(=O)Nc1ccc2c(c1)C(=O)N([C@@H](C)CO)C[C@H](C)[C@@H](CN(C)Cc1ccc3c(c1)OCO3)OCCCC[C@@H](C)O2 | inactive
COc1ccc(CCN(C)CCCOc2ccc(S(=O)(=O)c3c(C(C)C)cn4ccccc34)cc2)cc1OC | active
C[C@H](CO)N1C[C@H](C)[C@H](CN(C)S(=O)(=O)c2ccccc2)OCCCC[C@H](C)Oc2ccc(NS(C)(=O)=O)cc2C1=O | inactive
C[C@@H]1CCCCO[C@@H](CN(C)C(=O)Nc2cccc3ccccc23)[C@H](C)CN([C@H](C)CO)C(=O)c2cc(NC(=O)CCC(F)(F)F)ccc2O1 | inactive
CCOc1ccc(S(N)(=O)=O)cc1 | inactive
